# The list is not random: actives were taken first. Their share in the collection is about 4%.
# KKLEB cytotox: CF airway cell cytotoxicity counter-screen | KKLEB CF airway cells viability, ATPlite luminescence, overnight; hits give low values; cells stimulated with P. aeruginosa culture filtrate | activity change (cytotoxicity), % at 5 µM | 0.36% of 360,000 active | AID 602141;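 active = corrected activity change at or below -50% at 5 µM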
# CF NFkB inh: blocks PAF-induced NF-kB reporter in cystic fibrosis cells | 0.86% of 360,000 active | inhibition, % at 5 µM | KKLEB NF-kB-GFP reporter, GFP fluorescence overnight;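 active = at least 50% inhibition at 5 µM, scaled per plate between neutral and stimulator controls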;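 also: PAF is a Pseudomonas aeruginosa culture filtrate used as stimulus; plate controls were PAF-stimulated DMSO wells for no effect and unstimulated DMSO wells for full effect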
# TWEAK Fn14 block: inhibitors of TWEAK-Fn14 interaction signaling. TWEAK-stimulated Fn14 reporter cells, luciferase luminescence, 8 h. inhibition, % at 10 µM. 2% of 360,000 active. AID 1159606; in the data active = inhibition above about 50%
# HIF-2a block: HIF-2a inhibition | 786-0 RCC cells HIF-2a reporter, luciferase luminescence, overnight | inhibition, % at 18.8 µM | 0.72% of 360,000 active | AID 624352;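 active = inhibition of the luminescence signal of 40% or more relative to plate controls, in a single-dose primary screen at 18.75 µM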
# TROY signal inh: blocks TROY-dependent signaling in reporter cells | Q293 LMP1-TROYcd NF-kB luciferase reporter, 4 h | inhibition, % at 10 µM | 0.98% of 360,000 active;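 active = compounds whose plate-normalised and pattern-corrected inhibition of the luciferase reporter signal at the single screening dose is 50% or more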
# Peg3 prom inh: inhibitors of Peg3 promoter. HeLa PEG-Prom luciferase reporter, luminescence, overnight. inhibition, % at 20 µM. 1.7% of 360,000 active;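 active = inhibition of at least 50% at 20 µM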
# * marks the source's active call; other numbers are inactive results; · = not tested or not shown.
SMILES,KKLEB cytotox,CF NFkB inh,TWEAK Fn14 block,HIF-2a block,TROY signal inh,Peg3 prom inh
CN(C)c1ccc(N/C=C/C(=O)c2ccccc2)cc1,-35,-7,95*,-40,23,11
COc1ccc(NC(=O)/C=C/c2cc(Br)ccc2OC)cc1,-8,-13,26,-11,7,10
Cc1cc(C)c(C#N)c(OCC2CCCO2)n1 (stereo not given),-8,4,16,-10,5,-3
COc1cccc(CNC(=O)[C@@H]2CCCN2C(=O)OC(C)(C)C)c1,·,·,10,-5,-4,·
O=C(c1cc(COc2cccc3cnccc23)on1)N1CCC(c2ccccc2Cl)C1 (stereo not given),-11,28,48,7,54*,4
O=C(N/N=C/c1ccc(N2CCOCC2)cc1)c1ccccc1OCCOc1ccccc1,-13,11,31,-3,15,62*
COc1ccc(S(=O)(=O)N2CCC(C(=O)NC3CC3)CC2)cc1,-5,-11,-18,-1,3,-12
Cc1ccc(S(=O)(=O)N(C)C)cc1NC(=O)c1cc(S(=O)(=O)N2CCCCC2)ccc1N1CCOCC1,-12,13,0,6,-29,5
CCCCCCCCN1C(=O)[C@H](CC(=O)NCCCN2CCCC2=O)C[C@@]2(C(=O)OC)CC(C)(C)CC=C12,·,·,·,11,·,·
O=C(Cc1ccc(Cl)cc1)Nc1nc2ccccc2[nH]1,-17,15,5,-42,-55,-28
BrC(=C\c1ccccc1)/C=N/Nc1ccc2nncn2n1,3,-5,-12,-96,-34,-44
CSc1ccccc1OCc1cc(C(=O)NC2CCOC(C)(C)C2)no1 (stereo not given),32,-36,1,-33,-18,-24
Cc1cc2nccc(-c3ccc(OCCCF)cc3)n2n1,12,-26,-17,-10,14,-6
OCc1ccc(-c2cccc3nccn23)cc1,-2,0,-16,-3,4,5
CCCn1c(=O)c(C(=O)Nc2ncccc2O)c(O)c2ccccc21,6,16,87*,8,43,-1
Oc1ccccc1-c1n[nH]c(-c2ccccc2O)n1,0,18,77*,-179,-2,-186
O=C(Nc1ccc(-c2csc(Nc3ccccc3)n2)cc1)c1cc([N+](=O)[O-])cc(C(F)(F)F)c1,12,4,66*,-17,19,23
CCOc1ccc(C(c2c(NC(=O)c3ccco3)sc(C)c2C)N2CCOCC2)cc1 (stereo not given),8,4,66*,-33,12,-8
O=C(CCN1C(=O)/C(=C/c2ccccc2Cl)SC1=S)NNC(=O)c1cccnc1,-10,7,-1,-10,11,0
COCCCNC(=O)c1cc(-c2cccnc2)nc2ccccc12,-26,-13,30,6,57*,8
CC(C)(C)NC(=O)COC(=O)c1ccccc1Nc1ccc(SC(F)F)cc1,5,-1,55*,-156,27,-186
C[C@@]12CCC=C[C@H]1[C@H](c1ccc3ccccc3c1)N(Cc1ccccc1)C2=O,-25,45,12,26,25,26
CS(=O)(=O)N(CCC#N)Cc1ccc(/C=C2\C(=O)Nc3ccccc32)o1,-6,50*,47,18,23,16
CCC(C)Nc1nc(Cl)nc(N(C#N)CN2C(=O)c3ccccc3S2(=O)=O)n1 (stereo not given),-10,15,4,20,18,15
O=C(Nc1nncs1)c1cccc(S(=O)(=O)N2CCc3ccccc32)c1,3,-2,6,20,12,5
SMILES,KKLEB cytotox,CF NFkB inh,TWEAK Fn14 block,HIF-2a block,TROY signal inh,Peg3 prom inh
CCN(CC(=O)Nc1ccc(NC(C)=O)cc1)C(=O)c1ccc(Sc2nncn2C)c([N+](=O)[O-])c1,-4,1,8,9,1,0
O=C(c1ccco1)N1CCN(c2ncnc3scc(-c4cccs4)c23)CC1,-4,26,8,0,13,53*
CC(=O)NC1Sc2ccccc2N=C1c1ccccc1 (stereo not given),16,-7,53*,-176,·,-200
O=C(NCCN1CCN(c2ccccc2F)CC1)c1ccc2nc3ccccc3c(=O)n2c1,-22,12,67*,-24,21,23
O=C(Cn1ncc(N2CCCC2)c(Cl)c1=O)c1ccc(Cl)cc1,9,6,-5,-163,-58,-236
O=C(CSc1nnc(-c2c[nH]c3ccccc23)o1)N(Cc1ccccc1)c1ccc(F)cc1,20,-4,64*,-76,31,3
C#CCn1c(=NC(=O)c2cc(Cl)sc2Cl)sc2cc(S(N)(=O)=O)ccc21,6,-13,17,5,2,-9
NCc1cc2c3c(c1)CCCN3CCC2,5,-17,5,1,2,5
O=C(Nc1cc(Cl)ccc1N1CCCC1)C1=COCCO1,0,11,-9,-5,2,3
OC(c1cc(-c2ccc(Cl)cc2)nc2ccccc12)C1CCCCN1 (stereo not given),-12,18,-6,-20,-25,109*
CCN(CC)c1ccc(/C=N/NC(=O)c2ccoc2C)cc1,-12,8,63*,-186,42,-112
Cc1cc(C)nc(/N=C(\N)Nc2ccccc2-c2ccccc2)n1,-19,-6,1,20,24,21
CN(C)CCCNc1nc2cc(-c3ccsc3)sc2c(=O)n1C,0,-11,-34,-28,2,-4
Cn1c2c(c(=O)n(C)c1=O)C(C(F)(F)F)(C(F)(F)F)N=C(CCC1CCCCC1)N2,7,24,60*,11,53*,58*
CN(C)CC(=O)Nc1ccc2c(c1)[C@H]1C[C@H](CC(=O)NCc3ccc4c(c3)OCO4)O[C@H](CO)[C@H]1O2,9,-24,19,-7,-12,1
O=C(CO)c1c[nH]c2ccccc12,-6,17,2,19,15,107*
CC(CC(=O)N1CCc2ccccc21)n1cccn1 (stereo not given),11,-35,-2,-41,-15,-29
Cc1cc(C)n(-c2ccc3cccc(NS(C)(=O)=O)c3n2)n1,3,10,-3,14,2,59*
Cc1c(CCC(=O)N2CCC(C(=O)NCCCCCC(=O)O)CC2)c(=O)oc2cc3oc4c(c3cc12)CCCC4,-7,28,24,29,2,-10

# Screening data: PubChem BioAssay, Sanford-Burnham Center for Chemical Genomics
